According to publication PMC4336329 (PLoS ONE, 2015):
Hit rate of the full screen: of about 310,000 compounds, about 14,000 (4.5%) showed an effect of 50% or more. Effects have a minus sign here. Shown is part of a subset that was picked to be rich in strong results.

Target: human ether-à-go-go-related gene (hERG) potassium channel (human, UniProt Q12809)
Test: primary screen, population patch clamp on CHO cells stably expressing hERG; higher = less effect of the substance
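Note: peak tail current of the secondary pulse compared with the same well before compound.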

human ether-à-go-go-related gene (hERG) potassium channel, sequence (Q12809 whole entry, looked up): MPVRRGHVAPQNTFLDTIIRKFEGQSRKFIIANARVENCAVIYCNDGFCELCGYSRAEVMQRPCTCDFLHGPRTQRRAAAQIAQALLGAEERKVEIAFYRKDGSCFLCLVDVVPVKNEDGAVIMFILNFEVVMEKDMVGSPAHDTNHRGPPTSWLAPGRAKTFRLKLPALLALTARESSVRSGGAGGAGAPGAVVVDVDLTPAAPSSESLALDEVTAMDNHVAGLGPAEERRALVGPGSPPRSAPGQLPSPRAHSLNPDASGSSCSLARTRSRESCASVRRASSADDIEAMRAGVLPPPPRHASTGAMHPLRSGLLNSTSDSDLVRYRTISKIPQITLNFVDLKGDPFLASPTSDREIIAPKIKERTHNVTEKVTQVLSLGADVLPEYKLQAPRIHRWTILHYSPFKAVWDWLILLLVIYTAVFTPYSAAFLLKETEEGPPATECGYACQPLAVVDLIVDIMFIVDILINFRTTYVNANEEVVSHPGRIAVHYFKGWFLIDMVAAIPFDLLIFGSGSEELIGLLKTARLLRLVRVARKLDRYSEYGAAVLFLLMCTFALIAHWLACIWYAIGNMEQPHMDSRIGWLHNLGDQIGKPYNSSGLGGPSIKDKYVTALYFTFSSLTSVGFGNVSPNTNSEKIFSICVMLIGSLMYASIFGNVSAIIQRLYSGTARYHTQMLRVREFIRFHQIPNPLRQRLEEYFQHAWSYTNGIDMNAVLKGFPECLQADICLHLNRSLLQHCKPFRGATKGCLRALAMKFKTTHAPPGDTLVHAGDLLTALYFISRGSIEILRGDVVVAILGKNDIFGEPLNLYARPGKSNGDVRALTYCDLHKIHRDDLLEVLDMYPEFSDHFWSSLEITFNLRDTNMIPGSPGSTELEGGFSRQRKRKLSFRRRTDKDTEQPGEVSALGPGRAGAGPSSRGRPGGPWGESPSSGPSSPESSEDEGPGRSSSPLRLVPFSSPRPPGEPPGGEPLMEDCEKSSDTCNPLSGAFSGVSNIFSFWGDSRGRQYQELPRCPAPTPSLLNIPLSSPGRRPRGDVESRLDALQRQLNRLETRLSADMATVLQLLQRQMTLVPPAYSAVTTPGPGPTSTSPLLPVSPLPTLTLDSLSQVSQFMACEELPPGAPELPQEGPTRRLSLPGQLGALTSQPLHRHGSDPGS

Going from CCC/C(O)=C1\C(=O)CC(C)(C)CC1=Nc1ccccc1OC to CCN1CCCC1CNC(=O)c1cc2c(OC)cccc2[nH]1 (centres unmarked), the “hERG current change (%, negative = inhibition) at 10uM” value falls from -13.4% to -20.8%.

Compared with O=C(CCc1nnc(C2CCCCC2)o1)N1CCN(Cc2ccccc2)CC1, Cc1nnc2c(NC3CCCC3)nc3ccccc3n12 is lower in “hERG current change (%, negative = inhibition) at 10uM” value: 5.53% for the first, -37.3% for the second.

Going from COCCN(C(=O)CCC(=O)Nc1nccs1)C(C(=O)NC(C)(C)C)c1ccc(C)cc1 (centres unmarked) to CCn1c(CC(=O)Nc2cccc(OC)c2)nnc1SCC(=O)Nc1nccs1, the “hERG current change (%, negative = inhibition) at 10uM” value falls from 5.03% to -2.39%.

First: COc1ccccc1C1CCN(c2cc(O)ccc2[N+](=O)[O-])CC1
Second: COc1ccc(NC(=O)COC(=O)[C@@H]2CCCN2S(=O)(=O)c2ccccc2F)c(OC)c1
The “hERG current change (%, negative = inhibition) at 10uM” value of the first is higher: 4.65% for the first, -18.2% for the second.

Going from Cc1cccc(NS(=O)(=O)c2nnc(NC(=O)c3cccc(C)c3)s2)c1 to Cc1cccc(CS(=O)(=O)Cc2ccc(C(=O)NCCc3ccccc3)o2)c1, the “hERG current change (%, negative = inhibition) at 10uM” value falls from 2.44% to -38.8%.

First: O=C(Nc1cc(-c2nc3ccccc3s2)ccc1Cl)c1ccc2c(c1)OCO2
Second: Cc1ccc(NC(=O)c2ccc3c(c2)OCO3)cc1Cl
The “hERG current change (%, negative = inhibition) at 10uM” value of the first is higher: 7.51% for the first, -2.98% for the second.

Going from CCOC(=O)c1nc2nc(C)c(Cl)c(=O)n2[nH]1 to CCOC(=O)c1cc(-c2ccccc2C)nn1CC1CC(c2ccc(OC)cc2)=NO1 (centres unmarked), the “hERG current change (%, negative = inhibition) at 10uM” value rises from 0.341% to 3.54%.

First: COc1cccc2cc(C(=O)NC(C)c3ccccc3)c(=O)oc12 (centres unmarked)
Second: COc1ccc(CCN(C(=O)c2cccc(F)c2)C2CC(=O)N(c3ccccc3)C2=O)cc1 (centres unmarked)
The “hERG current change (%, negative = inhibition) at 10uM” value of the first is higher: 16.3% for the first, -38.5% for the second.

First: CCCCN(CCCNC(=O)Cn1nc(CC)n2c(cc3sc(C)cc32)c1=O)Cc1ccccc1
Second: CCc1nn(CC(=O)NCCCN(C)Cc2ccccc2)c(=O)c2cc3sc(C)cc3n12
The “hERG current change (%, negative = inhibition) at 10uM” value of the first is higher: -47.1% for the first, -69.9% for the second.

First: CCc1nn(CC(=O)NCCCN(CC)CC)c(=O)c2cc3sc(C)cc3n12
Second: CCc1cc2c(cc3c(=O)n(CC(=O)NCCCN(CC)CC)nc(CC)n32)s1
The “hERG current change (%, negative = inhibition) at 10uM” value of the first is higher: 7.73% for the first, -34.9% for the second.

Compared with CCc1nn(CC(=O)NCCCN2CCc3ccccc3C2)c(=O)c2cc3sccc3n12, CCc1nn(CC(=O)NCCCN2CCCC2=O)c(=O)c2cc3sccc3n12 is higher in “hERG current change (%, negative = inhibition) at 10uM” value: -70.2% for the first, -12.3% for the second.

Compared with CCc1nn(CC(=O)NCCCN2CCN(C)CC2)c(=O)c2cc3sccc3n12, CCc1nn(CC(=O)NCCCN2CCN(C)CC2)c(=O)c2cc3sc(C)cc3n12 is higher in “hERG current change (%, negative = inhibition) at 10uM” value: 7.04% for the first, 14.8% for the second.

Compared with CCc1nn(CC(=O)NCCCN(Cc2ccccc2)C(C)C)c(=O)c2cc3sccc3n12, CCc1nn(CC(=O)NCCCN(CC)Cc2ccccc2)c(=O)c2cc3sccc3n12 is lower in “hERG current change (%, negative = inhibition) at 10uM” value: -43.8% for the first, -50.2% for the second.

Compared with CCc1nn(CC(=O)NCCCN2CCOCC2)c(=O)c2cc3sccc3n12, CCc1cc2c(cc3c(=O)n(CC(=O)NCCCN4CCCCCC4)nc(CC)n32)s1 is lower in “hERG current change (%, negative = inhibition) at 10uM” value: 16.2% for the first, -72.7% for the second.

Compared with CN1Cc2c(N3CCOCC3)nc3sc(C#N)c(N)c3c2CC1(C)C, N#Cc1ccc(OCC(=O)OCC(=O)Nc2ccc(N3CCOCC3)cc2)cc1 is lower in “hERG current change (%, negative = inhibition) at 10uM” value: -8.57% for the first, -15.3% for the second.

Going from Cc1ccc(NC(=O)COC(=O)Cn2c(C)csc2=O)cc1C to COc1ccc(NC(=O)COC(=O)CCNS(=O)(=O)c2ccccc2)cc1OC, the “hERG current change (%, negative = inhibition) at 10uM” value rises from 2.05% to 23.2%.

Compared with CC(=O)N1CCC(N(C(=O)Nc2ccc(C)c(C)c2)C2CCCC2)CC1, Cc1ccc(C2CCN(C(=S)NC3CCCCC3)C2)cc1 (centres unmarked) is higher in “hERG current change (%, negative = inhibition) at 10uM” value: -31.2% for the first, -5.82% for the second.

First: Cc1nnc(SCC2=C(C(=O)[O-])N3C(=O)C(NC(=O)Cc4ccccc4)C3SC2)s1.[Na+] (centres unmarked)
Second: C/C(=N\NC(=O)c1cc(O)cc(O)c1)c1ccc(NC(=O)Cc2ccccc2)cc1
The “hERG current change (%, negative = inhibition) at 10uM” value of the first is lower: 9.74% for the first, 14.2% for the second.

Compared with CCN1CCN(CCCNC(=O)c2cc3sccc3n2CC)CC1, CCn1c(C(=O)NCCCN2CCc3ccccc3C2)cc2sccc21 is lower in “hERG current change (%, negative = inhibition) at 10uM” value: -40.8% for the first, -64% for the second.

Compared with CCn1c(C(=O)N2CCc3ccccc3C2)cc2sccc21, Cc1cc(N2CCN(C)CC2)nc2ccc(NC(=O)c3ccccc3F)cc12 is lower in “hERG current change (%, negative = inhibition) at 10uM” value: -3.24% for the first, -58.4% for the second.

Compared with CC(=O)NCc1ccc(C(=O)CCl)s1, NC(=O)NC(=O)COC(=O)CNS(=O)(=O)c1ccc(F)c(F)c1F is higher in “hERG current change (%, negative = inhibition) at 10uM” value: -7.15% for the first, 13.3% for the second.

First: CCN(CC)CCn1c2ccccc2c2cnc(N)c(C#N)c21
Second: CCN(CC)CCn1c2ccccc2c2cnc(N=CN(C)C)c(C#N)c21
The “hERG current change (%, negative = inhibition) at 10uM” value of the first is lower: -60.5% for the first, -31.8% for the second.

Compared with CN(C)C=Nc1ncc2c3ccccc3n(CCN(C)C)c2c1C#N, CCCCN1CCCC1CNC(=O)c1cc(C#N)c2ccccc2c1OC (centres unmarked) is lower in “hERG current change (%, negative = inhibition) at 10uM” value: -15.7% for the first, -64.3% for the second.

Going from CC1CN(C(=O)CSc2nc(N)cc(N)n2)CC(C)O1 (centres unmarked) to CC1CCCC(NC(=O)c2ccc(COc3ccccc3)o2)C1C (centres unmarked), the “hERG current change (%, negative = inhibition) at 10uM” value rises from -10.3% to 0.0111%.

Going from CCCOc1ccc(N2C(=O)CC(N(CCc3ccc(OC)cc3)C(=O)c3ccccc3)C2=O)cc1 (centres unmarked) to CCCOc1ccc(N2C(=O)CC(N(CCc3ccc(OC)cc3)C(=O)c3cccc(F)c3)C2=O)cc1 (centres unmarked), the “hERG current change (%, negative = inhibition) at 10uM” value rises from -10.6% to -8.44%.

Compared with CCCOc1ccc(N2C(=O)CC(N(CCc3ccc(OC)c(OC)c3)C(=O)c3ccccc3)C2=O)cc1 (centres unmarked), CCCOc1ccc(N2C(=O)CC(N(CCc3ccccc3)C(=O)c3ccccc3)C2=O)cc1 (centres unmarked) is higher in “hERG current change (%, negative = inhibition) at 10uM” value: -74.9% for the first, 10.8% for the second.

Going from CCOc1ccc(N2C(=O)CC(N(CCc3ccc(OC)cc3)C(=O)c3cccc(F)c3)C2=O)cc1 (centres unmarked) to COc1ccc(-c2csc(N(CCCN(C)C)C(=O)c3ccc(F)cc3)n2)cc1.Cl, the “hERG current change (%, negative = inhibition) at 10uM” value rises from -63% to -58.1%.

Going from Cc1cccc(N(Cc2cc3ccc(C)cc3[nH]c2=O)C(=O)c2ccco2)c1 to COC(=O)c1cccc(Nc2nc(-c3ccncc3)nc3ccccc23)c1, the “hERG current change (%, negative = inhibition) at 10uM” value rises from -8.8% to 28.5%.

Going from O=C(CNS(=O)(=O)c1ccccc1)OCC(=O)c1ccc([N+](=O)[O-])cc1 to N#Cc1ccc(NC(=O)COC(=O)CCNS(=O)(=O)c2ccccc2)cc1, the “hERG current change (%, negative = inhibition) at 10uM” value falls from -3.22% to -34.4%.

Compared with COc1ccc(NC(=O)COC(=O)CNS(=O)(=O)c2ccc(F)c(F)c2F)cc1OC, O=C(COC(=O)CNS(=O)(=O)c1ccc(F)c(F)c1F)Nc1ccc(OC(F)F)cc1 is lower in “hERG current change (%, negative = inhibition) at 10uM” value: 21.3% for the first, -65.2% for the second.

Compared with O=C(COC(=O)[C@@H]1CCCN1S(=O)(=O)c1ccccc1F)Nc1ccc(OC(F)F)cc1, CC(=O)c1ccccc1NC(=O)COC(=O)C1CCCN1S(=O)(=O)c1ccccc1F (centres unmarked) is higher in “hERG current change (%, negative = inhibition) at 10uM” value: -61.7% for the first, -0.476% for the second.

Going from O=C(COC(=O)CCNS(=O)(=O)c1ccccc1)Nc1ccc(OC(F)F)cc1 to NS(=O)(=O)c1ccc(CCNC(=O)c2ccc(OCC3CCCO3)cc2)cc1 (centres unmarked), the “hERG current change (%, negative = inhibition) at 10uM” value rises from -60.3% to 19.9%.

Compared with CCc1ccc2c(c1)cc(C)c1nnc(SCC(=O)Nc3cc(OC)c(OC)cc3C(=O)O)n12, COc1ccc(C(=O)Nc2ccc3nc(N4CCN(C)CC4)cc(C)c3c2)c(OC)c1 is lower in “hERG current change (%, negative = inhibition) at 10uM” value: 5.98% for the first, -0.388% for the second.

Compared with CC1CCC2(CC1)NC(=O)N(CC(=O)NCc1ccc(F)cc1)C2=O (centres unmarked), CCN1CCCC1CNC(=O)c1cc2cc(F)ccc2[nH]1 (centres unmarked) is lower in “hERG current change (%, negative = inhibition) at 10uM” value: -21.2% for the first, -73.3% for the second.

Going from C/C(=N/Nc1nc(-c2ccccc2)cc(-c2ccc(F)cc2)n1)c1cccc(N)c1 to Oc1ccccc1C1NN=C(c2ccccc2)S1 (centres unmarked), the “hERG current change (%, negative = inhibition) at 10uM” value falls from 3.2% to -15%.

Compared with Cc1cc(N2CCN(C)CC2)nc2ccc(NC(=O)c3ccc4c(c3)OCO4)cc12, CCN1CCN(c2cc(C)c3cc(NC(=O)c4ccc5c(c4)OCO5)ccc3n2)CC1 is higher in “hERG current change (%, negative = inhibition) at 10uM” value: -62.2% for the first, -38.6% for the second.

Going from Cc1cc(N2CCN(C)CC2)nc2ccc(NC(=O)c3cccnc3Cl)cc12 to O=C(Nc1ccc2c(c1)OCCO2)C1CCCN(S(=O)(=O)c2cccc3nsnc23)C1 (centres unmarked), the “hERG current change (%, negative = inhibition) at 10uM” value rises from -2.54% to 4.93%.

First: O=C(CNC1CCCCCC1)Nc1ccc(S(=O)(=O)NC2CC2)cc1
Second: CNC(=O)c1c(NC(=O)c2ccc(S(=O)(=O)N3CCCCC3C)cc2)sc2c1CCN(C)C2 (centres unmarked)
The “hERG current change (%, negative = inhibition) at 10uM” value of the first is higher: 1.98% for the first, -3.92% for the second.

First: Nc1ccccc1SCc1ccccc1
Second: CSc1ccc(CN(C)C(C)C(=O)Nc2ccc(F)c(F)c2F)cc1 (centres unmarked)
The “hERG current change (%, negative = inhibition) at 10uM” value of the first is lower: -2.24% for the first, 15.3% for the second.

First: COc1ccc(-c2csc(N(CCCN(C)C)C(=O)c3ccc(C)cc3)n2)cc1.Cl
Second: COc1ccc(-c2csc(N(CCCN(C)C)C(=O)c3ccc(C(C)(C)C)cc3)n2)cc1.Cl
The “hERG current change (%, negative = inhibition) at 10uM” value of the first is lower: -68.2% for the first, 18% for the second.

First: CCN1CCCC1CNC(=O)c1[nH]c2ccc(OC)cc2c1C (centres unmarked)
Second: CCN1CCCC1CNC(=O)c1cc2ccc(OC)cc2[nH]1 (centres unmarked)
The “hERG current change (%, negative = inhibition) at 10uM” value of the first is lower: -51.2% for the first, -12.4% for the second.

Going from CCc1cc(Cl)c(OC)c(C(=O)NC[C@@H]2CCCN2CC)c1O.Cl to CCN1CCC[C@H]1CNC(=O)c1c(O)c(Cl)cc(Cl)c1OC, the “hERG current change (%, negative = inhibition) at 10uM” value rises from -59.2% to -10.4%.

First: O=C(NCC1CCCO1)c1cc2cc(F)ccc2[nH]1 (centres unmarked)
Second: CCN1CCCC1CNC(=O)c1cc2cc(OC)c(OC)cc2[nH]1 (centres unmarked)
The “hERG current change (%, negative = inhibition) at 10uM” value of the first is lower: 9.11% for the first, 16.6% for the second.

Compared with CCN1CCCC1CNC(=O)c1cc(OC)c(OC)c(OC)c1 (centres unmarked), CCN1CCCC1CNC(=O)c1cc2c(OC)c(OC)c(OC)cc2[nH]1 (centres unmarked) is higher in “hERG current change (%, negative = inhibition) at 10uM” value: 12.8% for the first, 23.2% for the second.

CCN1CCC[C@H]1CNC(=O)c1c(O)c(Cl)cc(Cl)c1OC.O=C(O)C(O)C(O)C(=O)O was tested, and the “hERG current change (%, negative = inhibition) at 10uM” value was -13.8%.
